# 14-3-3 Bad PPI – inhibitors of 14-3-3 zeta/Bad binding, primary screen, biochemical, TR-FRET, bovine 14-3-3 zeta; 14-3-3 protein zeta/delta (Bos taurus), P63103; TR-FRET 14-3-3zeta/Dy647-pBad peptide displacement, 1 h; inhibition, % at 21.7 µM; 220,000 tested, 0.71% active; AID 781, 2007;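 active = inhibition above about 70%, limit read from the data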;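 note: 0% = full 14-3-3 plus peptide FRET controls and 100% = background without 14-3-3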
# Target sequence (P63103 whole entry, looked up): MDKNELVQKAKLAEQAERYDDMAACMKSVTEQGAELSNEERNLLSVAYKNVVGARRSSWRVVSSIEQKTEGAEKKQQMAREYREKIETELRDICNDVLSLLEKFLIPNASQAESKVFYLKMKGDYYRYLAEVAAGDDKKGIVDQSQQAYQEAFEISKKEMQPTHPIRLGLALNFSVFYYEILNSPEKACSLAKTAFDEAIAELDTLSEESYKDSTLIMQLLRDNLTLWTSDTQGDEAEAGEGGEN
# SUMO HTRF inh – inhibitors of in vitro SUMOylation cascade, primary screen, biochemical, HTRF, uHTS | SUMO-conjugating enzyme UBC9 (Homo sapiens), P63279 | HTRF SUMOylation assay, SAE1/SAE2 + UBC9 | inhibition, % at 35 µM | 290,000 tested, 0.36% active | AID 2006, 2009; in the data active = inhibition above about 50%, passing the limit was not always enough
# p47phox inh – p47phox/p22phox peptide binding inhibitors, primary screen, biochemical, uHTS, NADPH oxidase regulatory subunit; fluorescence polarization, 2 h; AID 1274, 2008; Neutrophil cytosol factor 1 (Homo sapiens), P14598; 220,000 tested, 0.53% active; inhibition, % at 24.7 µM;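 note: 0% = p47phox with labelled peptide and 100% = labelled peptide alone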
# Target sequence (P14598 whole entry, looked up): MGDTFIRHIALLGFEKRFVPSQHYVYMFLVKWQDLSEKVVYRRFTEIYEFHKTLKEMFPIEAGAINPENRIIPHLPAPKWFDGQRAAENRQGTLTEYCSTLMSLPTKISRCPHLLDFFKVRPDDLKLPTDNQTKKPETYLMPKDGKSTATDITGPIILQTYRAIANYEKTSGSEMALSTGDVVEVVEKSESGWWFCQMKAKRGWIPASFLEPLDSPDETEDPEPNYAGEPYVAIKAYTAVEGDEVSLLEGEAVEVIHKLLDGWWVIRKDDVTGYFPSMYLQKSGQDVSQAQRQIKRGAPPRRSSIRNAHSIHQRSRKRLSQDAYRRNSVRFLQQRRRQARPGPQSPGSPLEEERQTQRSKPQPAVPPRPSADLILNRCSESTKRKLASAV
# eIF4E-4G inh – eIF4E–eIF4G protein interaction inhibitors, primary screen, biochemical, uHTS, TR-FRET, eIF4GI fragment | TR-FRET eIF4E-eIF4GI(517-606) binding, 2 h | inhibition, % at 21.7 µM | 220,000 tested, 0.37% active;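 note: 0% = full FRET control wells and 100% = background wells lacking eIF4GI fragment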
# Active calls of the source: *; ? = inconclusive; . = not tested or not shown; ! = not confirmed by another sample; [ ] = remark or other dose. An excerpt weighted towards active compounds, which were near 1.3% of everything screened.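 Rule for the calls, unless noted: active = inhibition above about 30% (limit read from the data); inactive = the rest.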
SMILES,14-3-3 Bad PPI,SUMO HTRF inh,p47phox inh,eIF4E-4G inh
CC(C)N(Cc1nc(-c2ccccc2)no1)C(=O)COc1ccccc1,12.8,8.0,11.5,62.3*
COc1cccc(OC)c1OCCCCN1CCCC1,74.5*,2.1,0.1,-3.9
Cc1cc(N2CCN(C)CC2)nc2ccc(NC(=S)N3CCCCC3)cc12,0.6,10.7,-7.8,-2.3
CC1(C)NC(=O)N(CC(O)CN2CCCCC2)C1=O (configuration not stated),-8.3,13.5,-11.6,-2.9
CC1CCCCN1C(=O)Cn1c(=O)n(-c2ccc(F)cc2)c(=O)c2sccc21 (configuration not stated),-12.1,-3.7,-8.7,75.0*
Oc1nc(Nc2cccc(Cl)c2)sc1/C=C1\C=Nc2ccccc21,-3.5,-2.5,-116.9,4.4
CN(Cc1ccccc1)S(=O)(=O)c1ccc(N2CCOCC2)nc1,2.1,22.0,-5.1,-1.2
CC1CN(Cc2cc(=O)oc3cc(O)c(Cl)cc23)CC(C)O1 (configuration not stated),.,32.4,.,.
CCN(CC)S(=O)(=O)c1cc(C(=O)Oc2ccccc2OC)ccc1OC,-2.4,10.2,-3.0,0.6
O=C(Cn1cc2c(n1)CCCCC2)N1CCCCC1,-16.0,20.8,0.1,1.3
O=C(O)C(c1ccccc1)N1C(=O)c2ccccc2C1=O (configuration not stated),.,-5.1,.,.
Fc1cccc(NCc2ccoc2)c1,82.5*,9.7,0.7,6.7
COc1cc(C(=O)Nc2cccc(-c3nc4cc(C)ccc4o3)c2)cc(OC)c1OC,46.2,-1.3,-11.4,9.5
CN(C)CC(=O)c1ccc(-c2ccccc2)cc1,-14.8,4.7,44.0*,-10.7
COc1ccc2[nH]c(C(=O)O)c(CCN3C(=O)c4cccc([N+](=O)[O-])c4C3=O)c2c1,-7.6,15.1,-3.1,3.0
COc1ccc(C2CCN(Cc3cccnc3)CC2O)cc1 (configuration not stated),0.2,20.2,-17.8,-7.4
COc1ccc(C(C)=O)cc1COC(=O)CNC(=O)c1ccc(Cl)cc1,11.4,-6.8,193.7*,-0.9
CCOC(=O)c1cc(-c2ccc(/C=C3/C(=O)NC(=O)C(C#N)=C3C)o2)ccc1Cl,77.2*[fluorescence artefact?],8.3,2.9,58.6*[fluorescence artefact?]
CCOC(=O)c1ccc(NC(=O)COc2ccccc2OC)cc1,82.9*,8.6,3.3,-1.2
COc1ccc(OC)c(-c2c3cc(O)c(=O)cc-3oc3cc(O)c(O)cc23)c1,74.6*[fluorescence artefact?],?,-245.9,51.2*[fluorescence artefact?]
Cc1cccn2c(=O)c3cc(C(=O)NC4CCS(=O)(=O)C4)sc3nc12 (configuration not stated),1.8,26.3,-4.1,4.0
O=C(c1cccc(Cl)c1)N1CCN(Cc2ccccc2F)CC1,84.5*,17.3,4.5,3.9
COC(=O)COc1ccc(/C=N/NC(=O)c2ccc(N(Cc3ccccc3)S(C)(=O)=O)cc2)cc1,-11.4,1.1,54.6*,3.7
COc1cc(C2CC(=O)N(CC(=O)NCC3CCCO3)c3ccccc3S2)cc(OC)c1OC (configuration not stated),-2.9,4.5,-0.9,0.6
Cc1ccc(Cn2c(S(=O)(=O)O)nc3ccccc32)cc1,80.6*,19.1,-8.3,-4.0
SMILES,14-3-3 Bad PPI,SUMO HTRF inh,p47phox inh,eIF4E-4G inh
CCOC(=O)c1c(C)oc2c1c(CN1CCN(C(=O)OCC)CC1)c(O)c1ccccc12,-5.3,3.6,12.8,7.8
CCOC(=O)N1CCN(C(=O)c2cn(CC)c3ccc(S(=O)(=O)N4CCOCC4)cc3c2=O)CC1,.,3.5,.,.
O=C(CN1CCC(NC(=O)c2ccc(F)cc2)CC1)NCc1ccccc1F,3.1,-3.6,49.8*,3.6
Cc1ccccc1OCC(=O)NCCC1=CCCCC1,82.5*,4.5,-4.0,6.3
O=C(NN=C1CCN(Cc2ccccc2)CC1)c1cc2ccccc2cc1O,-13.9,87.1*,-1.7,9.4
O=C(c1cccs1)N1CCN(Cc2ccncc2)CC1,73.5*,0.7,-7.3,6.7
O=c1c2ccccc2c(C=Nc2ccc(O)cc2)c(O)n1Cc1ccccc1,2.1,17.7,-82.1,34.0*
Oc1ccc(Br)cc1-c1nc2cnccn2c1NC1CCCC1,.,28.2,.,.
CCc1nnc(NC(=O)Cc2ccc(OCc3c(C)noc3C)cc2)s1,-6.3,5.4,-10.8,64.8*
CCOC(=O)c1c(CSc2nc(C)cc(C)c2C#N)n(C)c2cc(Br)c(OC(C)=O)cc12,-24.5,8.4,-11.9,5.0
O=C(NN1C(=O)CSC1=S)C(=O)NN1C(=O)CSC1=S,-13.4,95.5*,-37.7,-1.2
Cc1csc(C(C#N)C(=O)c2cc3ccccc3o2)n1 (configuration not stated),38.3,-27.5,-14.5,6.4
COc1ccc2oc(=O)c(C(=O)NCc3ccco3)cc2c1,-20.0,51.8*,-7.8,2.4
Cc1c(S(=O)(=O)c2ccccn2)c(N)n(Cc2cccc(Cl)c2)c1C,8.1,19.1,-34.3,72.8*
CCn1c(SCC(=O)Nc2nc(-c3ccc(C)cc3)cs2)nnc1-c1ccccc1,18.6,0.7,-14.9,-5.3
NNc1nc(N)c2c(n1)-c1ccccc1CC21CCCC1,81.6*[fluorescence artefact?],25.2,-15.8,5.3
O=C(CN1CCCCC1)Nc1ccc(NC(=O)c2ccccc2Cl)cc1Cl,7.7,5.0,-11.1,4.4
CCOC(=O)C1(Cc2cccc(OC)c2)CCN(Cc2cccn2-c2ccccn2)CC1,-5.9,-3.5,-4.4,0.3
Cc1ccc2[nH]c(=O)c(C(c3nnnn3C(C)(C)C)N3CCN(C(=O)c4ccco4)CC3)cc2c1 (configuration not stated),6.8,-1.0,-15.0,14.1
CCOc1ccccc1OCCn1nnc2ccccc21,82.0*,0.3,-5.2,8.7
Cc1nn(-c2ccccc2)c(C)c1C(=O)NNC(=O)C(F)(F)F,-2.8,11.9,-0.7,2.1
COc1cc(CN2CCN(C(=O)c3cccc4ccccc34)CC2)cc(OC)c1O,.,2.8,.,.
CC(C)NCCOCCSc1ccc(Cl)cc1,82.6*,6.9,-17.0,3.6
CCOc1ccc(NC(=O)C2=C(C)NC(=S)NC2c2ccc(O)c(OC)c2)cc1 (configuration not stated),13.1,24.5,-0.8,-4.1
CC1CCCC(NC(=O)C2CCC(CNc3c(N4CCCC4)c(=O)c3=O)CC2)C1C (configuration not stated),-3.6,25.4,-7.8,-11.7
SMILES,14-3-3 Bad PPI,SUMO HTRF inh,p47phox inh,eIF4E-4G inh
Cc1ccc2c(Cl)cc(Cl)c(OCC(=O)NCc3ccco3)c2n1,39.2,53.6*,1.8,47.2*[fluorescence artefact?]
O=[N+]([O-])c1ccc(C2=NN(CCO)C(=Nc3ccc(OC(F)(F)F)cc3)SC2)cc1,-5.8,-27.2,-11.5,-1.3
CC1CCCC(NC(=O)C2CCC(CNc3c(N4CCCCC4)c(=O)c3=O)CC2)C1C (configuration not stated),89.5*,-14.4,-2.3,0.5
Oc1cc2c(cc1C(c1ccc(Br)cc1)N1CCCC1)OCO2 (configuration not stated),30.0,10.7,3.3,43.6*
COCCN1C(=O)/C(=C2/C(=O)N(CC(=O)Nc3ccccc3Cl)c3ccccc32)SC1=S,.,-0.2,.,.
COc1cc(NC(=S)NC(=O)c2ccco2)ccc1NC(=O)C(C)C,-10.6,15.3,-0.5,-8.7
O=c1cc(-c2ccccc2)nc2c(-c3ccccc3)c(C(F)(F)F)[nH]n12,-2.5,50.6*,-14.8,2.3
CCCC(c1nnnn1CCOC)N1CCN(Cc2ccccc2)CC1 (configuration not stated),43.8,25.8,-0.2,7.2
